PAFAH1B3 FP inh: PAFAH1B3 enzyme inhibitors, primary screen, biochemical, fluorescence polarization, human; recombinant PAFAH1B3, FP-rhodamine probe; 0.28% of 340,000 active; Platelet-activating factor acetylhydrolase IB subunit alpha1 (Homo sapiens), Q15102; AID 492972, 2010; inhibition, % at 3.39 µM;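 active = inhibition above the screen-wide average of all tested compounds plus 3 SD, cut at about 25% in these data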;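 also: 0% = enzyme with DMSO only and 100% = wells lacking PAFAH1B3 protein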
Target sequence (Q15102 whole entry, looked up): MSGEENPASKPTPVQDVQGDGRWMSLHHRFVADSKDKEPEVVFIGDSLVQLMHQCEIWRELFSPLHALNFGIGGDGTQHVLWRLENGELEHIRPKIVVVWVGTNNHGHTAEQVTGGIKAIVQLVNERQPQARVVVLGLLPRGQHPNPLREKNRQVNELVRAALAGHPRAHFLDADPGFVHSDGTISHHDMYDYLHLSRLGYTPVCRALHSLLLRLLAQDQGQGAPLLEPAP
PME-1 primary: PME-1 inhibitors via competitive probe labeling, primary screen, biochemical, fluorescence polarization, FP-Rh probe, HTS; AID 2130, 2009; Protein phosphatase methylesterase 1 (Homo sapiens), Q9Y570; recombinant PME-1; inhibition, % at 5.9 µM; 0.53% of 320,000 active;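 active = inhibition above the campaign mean of all compounds plus 3 SD, cut at about 26% in these data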;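 also: competitive labeling of PME-1 active site by serine hydrolase directed probe; 0% = PME-1 with DMSO and 100% = wells lacking PME-1 enzyme; inhibitors block probe labeling so polarization falls and inhibition rises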
Target sequence (Q9Y570 whole entry, looked up): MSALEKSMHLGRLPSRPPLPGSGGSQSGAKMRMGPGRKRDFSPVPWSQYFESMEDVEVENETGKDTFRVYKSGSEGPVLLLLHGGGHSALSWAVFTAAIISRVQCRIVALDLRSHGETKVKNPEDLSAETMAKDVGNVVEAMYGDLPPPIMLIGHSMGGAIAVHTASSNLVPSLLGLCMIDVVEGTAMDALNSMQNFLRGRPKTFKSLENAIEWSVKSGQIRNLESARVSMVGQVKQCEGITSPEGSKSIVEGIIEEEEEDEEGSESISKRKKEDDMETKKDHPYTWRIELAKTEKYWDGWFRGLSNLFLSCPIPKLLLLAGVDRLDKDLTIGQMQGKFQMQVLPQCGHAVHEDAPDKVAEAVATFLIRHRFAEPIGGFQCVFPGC
Fam108B counter: mouse Fam108B serine hydrolase inhibitors, primary screen, counter-screen for RBBP9 inhibitor project, biochemical, fluorescence polarization | recombinant Fam108B, FP-Rh probe fluorescence polarization | inhibition, % at 9.51 µM | 0.33% of 300,000 active | AID 1947, 2009;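 active = inhibition above the screen mean inhibition plus 3 SD, computed separately per campaign, cut at about 18% in these data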;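 also: inhibitors lower polarization as less probe binds the enzyme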
PAFAH1B2 inh: PAFAH1B2 enzyme inhibitors, primary screen, biochemical, fluorescence polarization, human. Platelet-activating factor acetylhydrolase IB subunit alpha2 (Homo sapiens), P68402. recombinant PAFAH1B2, FP-rhodamine activity probe. inhibition, % at 3.39 µM. 1.2% of 340,000 active. AID 492953, 2010;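 active = inhibition above the mean of all tested compounds plus 3 SD, cut at about 24% in these data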;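 also: 0% = enzyme with DMSO and 100% = wells lacking PAFAH1B2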
pPAFAH inh: pPAFAH enzyme inhibitors, primary screen, biochemical, fluorescence polarization, human. Platelet-activating factor acetylhydrolase (Homo sapiens), Q13093. recombinant pPAFAH, FP-rhodamine probe fluorescence polarization. inhibition, % at 3.39 µM. 1.5% of 330,000 active. AID 463082, 2010;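 active = inhibition above the mean inhibition across the screen plus 3 SD, cut at about 25% in these data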;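 also: inhibitors block binding of the rhodamine activity-based probe so polarization drops; 0% = enzyme with DMSO and 100% = wells lacking pPAFAH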
PAFAH2 FP inh: PAFAH2 enzyme inhibitors, primary screen, biochemical, fluorescence polarization, human; recombinant PAFAH2, FP-rhodamine activity probe; inhibition, % at 3.39 µM; 0.99% of 340,000 active; AID 492956, 2010;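 active = inhibition above the mean over all tested compounds plus 3 SD, cut at about 30% in these data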;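 also: inhibitors block probe labeling of enzyme so polarization drops; 0% = enzyme with DMSO and 100% = wells lacking PAFAH2 protein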
* = called active by the depositor; . = no result shown. Compounds with a hit are over-represented: about 2.9% of the library has one in this group of screens.

SMILES	PAFAH1B3 FP inh	PME-1 primary	Fam108B counter	PAFAH1B2 inh	pPAFAH inh	PAFAH2 FP inh
CCOC(=O)CCc1c(C)nc(SCCCn2c(=O)[nH]c3ccccc32)c(C#N)c1C	10	26*	-4	-5	-6	2
c1ccc(OCc2nn3c(Cn4cnc5ccccc54)nnc3s2)cc1	3	2	10	27*	5	4
CCN(CC)CC(=O)NCC1(c2ccccc2)CCOCC1	-2	-2	1	9	-1	1
COc1ccc(Cl)cc1Nc1nc(-c2sc(NC(=O)c3ccccc3)nc2C)cs1	.	16	1	.	15	.
CCOc1ccc(S(=O)(=O)N2CCCCC2)cc1NC(=O)CCNC(=O)c1ccco1	1	.	.	7	.	-3
Cc1cccc(Nc2nc(N)c([N+](=O)[O-])c(N3CC(C)CC(C)C3)n2)c1 (stereo not drawn)	4	-7	-8	-1	9	-10
Cc1ccc(SCc2[nH]nc3c2C2(CCSCC2)C(C#N)=C(N)O3)cc1	-6	9	2	38*	2	1
C/C(=N\NC(=O)c1cccs1)c1ccc2c(c1)OCO2	.	2	-2	.	28*	.
O=c1oc2ccccc2c(Nc2cc3ccccc3cc2O)c1[N+](=O)[O-]	10	7	0	4	27*	16
O=c1[nH]c2ccc(S(=O)(=O)N3CCC(Cc4ccccc4)CC3)cc2o1	0	-5	2	29*	14	4
CC1CCN(S(=O)(=O)c2cccc(C(=O)Nc3nncs3)c2)CC1	6	-3	2	26*	-2	5
COc1cc2c(cc1OC)CN(CC(=O)Nc1ccccc1C#N)CC2	9	9	2	-1	8	-4
O=C(Nc1nnc(S(=O)(=O)N2CCCC2)s1)c1ccccc1Br	6	2	-2	6	3	-5
O=C(N/N=C/c1ccc(O)c2ncccc12)c1cccc(Br)c1	26*	23	12	17	27*	13
CC(=O)N1CCN(c2ccc(NC(=O)c3ccc4ccccc4c3)cc2)CC1	-2	-5	-4	0	10	-5
Oc1ccc(/C=N/Nc2ccc3ccccc3c2)c(O)c1	12	17	16	2	25*	5
CC1CCCC(NC(=O)c2cccc(S(=O)(=O)NCc3ccccc3)c2)C1C (stereo not drawn)	0	3	.	30*	3	1
CCCCNc1c(-c2ccc(SC(C)CC)cc2)nc2cnccn12 (stereo not drawn)	27*	.	.	13	34*	18
CC1CCN(S(=O)(=O)c2cccc(C(=O)N(Cc3ccccc3)c3ccccn3)c2)CC1	5	-2	-3	25*	0	3
CC1CCCC(NC(=O)c2cccc(S(=O)(=O)N3CCN(c4ccccc4)CC3)c2)C1C (stereo not drawn)	4	-2	-2	-4	3	-1
CC(NC(=O)c1ccc(F)cc1F)C1CC2CCC1C2 (stereo not drawn)	-3	-1	-1	7	3	6
Cc1csc(=O)n1CCC(=O)OCC(=O)N(CC(C)C)c1c(N)n(Cc2ccccc2)c(=O)[nH]c1=O	13	9	-7	4	26*	-5
O=C(Oc1ccc(OC(=O)N2CCCCC2)cc1)N1CCCCC1	.	9	1	.	0	.
Cc1cccc(-n2nc3c(c2NC(=O)c2ccco2)CS(=O)C3)c1C (stereo not drawn)	11	2	-6	2	-1	10
NC(=O)CSc1nc(C23CC4CC(CC(C4)C2)C3)nc2ccccc12	6	2	-1	6	5	-1
SMILES	PAFAH1B3 FP inh	PME-1 primary	Fam108B counter	PAFAH1B2 inh	pPAFAH inh	PAFAH2 FP inh
Cc1ccc(S(=O)(=O)NNC(=O)c2cnn(-c3ccccc3)c2-n2cccc2)cc1	2	4	1	28*	5	9
COc1cc(-c2cc(=O)c3c(O)cc(O)cc3o2)ccc1O	.	-1	3	.	11	.
CN(Cc1ccc(F)cc1)C(=O)c1cccc(S(=O)(=O)NCc2ccccc2)c1	5	4	4	25*	7	-4
O=C1CC(Nc2ccc(N3CCOCC3)cc2)C(=O)N1Cc1ccccc1 (stereo not drawn)	3	5	0	2	34*	25
O=C(O)c1ccccc1C(=O)Nc1cc(C(F)(F)F)ccc1N1CCCC1	5	4	-2	6	30*	8
COc1ccccc1NS(=O)(=O)c1cc(NC(=O)Nc2ccc(Cl)cc2Cl)ccc1N1CCCCC1	7	-12	0	14	34*	-26
CCN(CC)c1ccc(NC(=O)CSc2nc(C3CC3)nc3ccccc23)cc1C	7	4	-2	4	31*	7
O=C(c1ccco1)N1CCN(S(=O)(=O)c2ccc3[nH]c(=O)oc3c2)CC1	-1	0	0	3	6	0
CC(C)C(NC(=O)C12CC3CC(CC(C3)C1)C2)C(=O)O (stereo not drawn)	-1	5	1	26*	3	-2
Nc1nc(SCC(=O)C23CC4CC(CC(C4)C2)C3)n[nH]1	-2	-1	4	27*	3	0
Cc1cc(Br)ccc1OCC(=O)NNC(=O)C(=O)Nc1ccccc1	2	-5	-1	27*	9	11
COc1ccc(/C=C/c2ccc3c(Br)ccc(O)c3n2)cc1	0	12	0	1	11	4
O=C(CSc1nc2ccccc2o1)NC1CCCC1	3	7	0	7	4	2
COc1cc(-c2ccc(Nc3ccccc3C(=O)O)c(OC)c2)ccc1Nc1ccccc1C(=O)O	29*	.	.	12	.	54*
Cc1cccnc1NC(=O)c1ccc2nc(N)sc2c1	4	-2	-3	6	3	6
Cc1cccc(NS(=O)(=O)c2cccc(C(=O)N3CCCC3)c2)c1	0	2	-1	2	27*	-2
COc1cc(/C=C/C(=O)OCC(=O)NC(=O)NC2CCCCC2)ccc1OC(F)F	3	-1	2	3	-3	13
CCCC1/C(=N/O)CC(c2ccccc2)NC1c1ccccc1 (stereo not drawn)	2	-4	3	5	27*	-1
O=c1cc(-c2ccc(O)cc2)oc2cc(O)cc(O)c12	12	-19	1	1	2	-1

Assay outcomes deposited in PubChem BioAssay by The Scripps Research Institute Molecular Screening Center.
